The target in one test is Albumin (Bos taurus) (UniProt P02769). The experiment in a line: compounds binding labelled BSA control protein – biochemical, small-molecule microarray, Alexa647 label, 635/667 nm fluorescence, artefact control for SMM control protein annotation, profiling panel (AID 1118).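 Also: score merges 667 nm emission intensity and signal-to-noise per printed compound spot.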 Conditions: BSA-A647 binding, fluorescence 635 nm, higher = more signal.
Test [1] is described as follows: probe aXIP binding to arrayed compounds – biochemical, NeuroSMM set, 635/667 nm fluorescence, primary screen (AID 1119).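 Also: probe is the protein aXip251-270 applied at 1 µg/mL to compound-printed slides; binding of probe to printed compounds measured as 667 nm fluorescence plus signal to noise.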 Conditions: small-molecule microarray, higher = more signal, called active from +8 up or from −8 down.
The nature of test [2]: probe aNOTCH3 binding on compound microarray – biochemical, small-molecule microarray, 635/667 nm fluorescence, primary screen (AID 1120).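 Also: probe is a biotin-tagged antibody raised against NOTCH3 rather than NOTCH3 protein; score merges spot fluorescence near 667 nm with spot signal to noise.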 Conditions: higher = more signal.
Test [3] can be described thus: probe aNOTCH2 binding on compound microarray – biochemical, small-molecule microarray, 635/667 nm fluorescence, primary screen (AID 1121).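 Also: score merges feature fluorescence read at 667 nm with its signal to noise.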 To be noted: higher = more signal.
Test [4] deals with Carbonic anhydrase 2 (Homo sapiens) (UniProt P00918). Put plainly: compounds binding carbonic anhydrase 2 – biochemical, small-molecule microarray, Alexa647-labelled CAII, profiling panel (AID 1122). To be noted: CAII-A647 binding fluorescence, higher = more signal.
A short description of test [5]: COS7 lysate on small-molecule microarray, probe aHis, 635 nm (AID 1123).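 Also: z-score combines 667nm fluorescence intensity with signal-to-noise per printed compound spot.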 Conditions: COS7 cell lysate, fluorescence, higher = more signal.
A short description of test [6]: probe aLAP1 signal on lysate-treated microarray – cell lysate, small-molecule microarray, COS7 lysate, primary screen (AID 1124).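 Also: lysate comes from COS7 cells expressing LAP1 and is applied at 0.3 µg/mL; score merges spot fluorescence near 667 nm with signal-to-noise over triplicate slides.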 Conditions: probe aLAP1, fluorescence, higher = more signal.
Another test has as its system Sam68 (KHDRBS1). Put plainly: compounds binding KHDRBS1 protein – biochemical, small-molecule microarray, 635 nm fluorescence, primary screen (AID 1125).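 Also: score merges 667 nm channel intensity with signal to noise over triplicate slides.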 Conditions: higher = more signal.
For test [7], the system named is Chordin-like protein 2 (CHRDL2). The experiment in a line: compounds binding chordin-like 2 – biochemical, small-molecule microarray, 635 nm fluorescence, primary screen (AID 1126).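 Also: printed compound slides probed with Chrdl2 protein at 4 µg/mL for 1 h at 4 C; score merges 667 nm emission intensity with signal to noise over three replicate slides.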 To be noted: fluorescence 635 nm, higher = more signal.
In test [8] the target is Concanavalin-A (Canavalia ensiformis) (UniProt P02866). Put plainly: compounds binding concanavalin A lectin – biochemical, small-molecule microarray, Alexa647 label, 635 nm, artefact control for SMM control protein annotation, primary screen (AID 1127).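 Also: z combines 667 nm emission intensity with signal-to-noise across three replicate slides.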 Conditions: ConA-A647 binding fluorescence, higher = more signal.
A short description of test [9]: compounds binding Alexa647 anti-His antibody – biochemical, small-molecule microarray, 635 nm fluorescence, artefact control for SMM control protein annotation, primary screen (AID 1128).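 Also: score merges feature fluorescence with signal-to-noise for each printed compound spot.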 To be noted: higher = more signal.
For test [10], the system named is Human papillomavirus type 1a E7 protein (residues 1-88). Put plainly: HPV1a E7 small-molecule binders, primary screen, biochemical, small-molecule microarray, residues 1-88, 635 nm (AID 1129). To be noted: small-molecule microarray binding, fluorescence 635 nm; higher = more signal.
For test [11], the target named is Focal adhesion kinase 1 (Homo sapiens) (UniProt Q05397). Put plainly: PTK2 protein binding on printed compound slides – biochemical, small-molecule microarray, 635/667 nm fluorescence, BSA, DTT, primary screen (AID 1130).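 Also: composite of spot emission at 667 nm and signal to noise over triplicate slides.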 Conditions: 635 nm fluorescence, higher = more signal.
The test system of test [12] is Fibrinogen (Alexa647-labelled). Put plainly: Alexa647-fibrinogen binding to printed small molecules – biochemical, small-molecule microarray, 635/667 nm fluorescence, artefact control for SMM control-protein annotation, profiling panel (AID 1131).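 Also: z-score merges 667 nm fluorescence with per-spot signal-to-noise over triplicate slides.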 To be noted: fibrinogen-A647 binding fluorescence, higher = more signal.
For test [13], the target named is Follistatin (Homo sapiens) (UniProt P19883). Put plainly: FST protein binding to printed compounds – biochemical, small-molecule microarray, 635/667 nm fluorescence, primary screen (AID 1132). To be noted: 635 nm fluorescence, higher = more signal.
Test [14] deals with Fibroblast growth factor 2 (Homo sapiens) (UniProt P09038). The experiment in a line: basic fibroblast growth factor binding to printed compounds – biochemical, small-molecule microarray, 635/667 nm fluorescence, primary screen (AID 1133). To be noted: FGF2, fluorescence 635/667, higher = more signal.
The nature of test [15]: JC-1 mitochondrial potential readout, lung cancer cells – cell-based, A549, JC-1 fluorescence, basal, 24 h, 100 nL, profiling panel (AID 1138).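 Also: A549 lung adenocarcinoma cells under basal conditions with no added stimulus; test concentration not given here.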 To be noted: higher = more signal.
A further test relates to Lefty1. Put plainly: Lefty1 protein binding to printed compounds – biochemical, small-molecule microarray, 635/667 nm fluorescence, primary screen (AID 1139). To be noted: fluorescence 635/667, higher = more signal.
Test [16] deals with wheat germ agglutinin (Triticum aestivum), Alexa647-labelled. Put plainly: Alexa647-WGA lectin binding to printed small molecules – biochemical, small-molecule microarray, 635/667 nm fluorescence, artefact control for SMM control-protein annotation, profiling panel (AID 1140).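 Also: score merges 667 nm feature emission with signal to noise over triplicate slides.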 Conditions: WGA-A647 binding, 635 nm fluorescence, higher = more signal.
For test [17], the target named is Luciferin 4-monooxygenase (Photinus pyralis) (UniProt P08659). The experiment in a line: inhibition of purified Photinus pyralis luciferase – biochemical, luminescence, purified enzyme, 2006 set, primary screen (AID 1141).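 Also: cell-free assay with purified firefly luciferase at 100 ng per well in PBS; test concentration not given here.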 Conditions: purified firefly luciferase, SteadyGlo luminescence, 30 min; higher = more signal, called active from +8 up or from −8 down.

Consider five molecules from PubChem BioAssay.

Activity calls are given as the source filed them.

Fibroblast growth factor 2 (Homo sapiens), sequence (P09038 whole entry, looked up): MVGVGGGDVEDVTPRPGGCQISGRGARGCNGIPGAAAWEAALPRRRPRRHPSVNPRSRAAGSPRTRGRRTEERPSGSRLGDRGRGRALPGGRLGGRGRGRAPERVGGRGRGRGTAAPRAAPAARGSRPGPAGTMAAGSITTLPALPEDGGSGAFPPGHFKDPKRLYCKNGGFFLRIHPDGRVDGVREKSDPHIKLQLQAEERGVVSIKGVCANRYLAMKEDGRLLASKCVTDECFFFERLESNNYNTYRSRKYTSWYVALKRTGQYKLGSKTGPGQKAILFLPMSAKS
Concanavalin-A (Canavalia ensiformis), sequence (P02866 whole entry, looked up): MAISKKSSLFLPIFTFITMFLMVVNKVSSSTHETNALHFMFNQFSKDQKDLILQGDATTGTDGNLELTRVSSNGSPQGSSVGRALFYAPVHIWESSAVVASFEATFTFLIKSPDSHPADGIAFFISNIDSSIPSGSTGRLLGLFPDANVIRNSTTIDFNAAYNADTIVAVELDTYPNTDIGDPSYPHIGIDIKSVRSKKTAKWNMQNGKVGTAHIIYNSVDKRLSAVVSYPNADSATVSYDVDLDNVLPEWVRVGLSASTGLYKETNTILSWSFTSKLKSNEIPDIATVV
Focal adhesion kinase 1 (Homo sapiens), sequence (Q05397 whole entry, looked up): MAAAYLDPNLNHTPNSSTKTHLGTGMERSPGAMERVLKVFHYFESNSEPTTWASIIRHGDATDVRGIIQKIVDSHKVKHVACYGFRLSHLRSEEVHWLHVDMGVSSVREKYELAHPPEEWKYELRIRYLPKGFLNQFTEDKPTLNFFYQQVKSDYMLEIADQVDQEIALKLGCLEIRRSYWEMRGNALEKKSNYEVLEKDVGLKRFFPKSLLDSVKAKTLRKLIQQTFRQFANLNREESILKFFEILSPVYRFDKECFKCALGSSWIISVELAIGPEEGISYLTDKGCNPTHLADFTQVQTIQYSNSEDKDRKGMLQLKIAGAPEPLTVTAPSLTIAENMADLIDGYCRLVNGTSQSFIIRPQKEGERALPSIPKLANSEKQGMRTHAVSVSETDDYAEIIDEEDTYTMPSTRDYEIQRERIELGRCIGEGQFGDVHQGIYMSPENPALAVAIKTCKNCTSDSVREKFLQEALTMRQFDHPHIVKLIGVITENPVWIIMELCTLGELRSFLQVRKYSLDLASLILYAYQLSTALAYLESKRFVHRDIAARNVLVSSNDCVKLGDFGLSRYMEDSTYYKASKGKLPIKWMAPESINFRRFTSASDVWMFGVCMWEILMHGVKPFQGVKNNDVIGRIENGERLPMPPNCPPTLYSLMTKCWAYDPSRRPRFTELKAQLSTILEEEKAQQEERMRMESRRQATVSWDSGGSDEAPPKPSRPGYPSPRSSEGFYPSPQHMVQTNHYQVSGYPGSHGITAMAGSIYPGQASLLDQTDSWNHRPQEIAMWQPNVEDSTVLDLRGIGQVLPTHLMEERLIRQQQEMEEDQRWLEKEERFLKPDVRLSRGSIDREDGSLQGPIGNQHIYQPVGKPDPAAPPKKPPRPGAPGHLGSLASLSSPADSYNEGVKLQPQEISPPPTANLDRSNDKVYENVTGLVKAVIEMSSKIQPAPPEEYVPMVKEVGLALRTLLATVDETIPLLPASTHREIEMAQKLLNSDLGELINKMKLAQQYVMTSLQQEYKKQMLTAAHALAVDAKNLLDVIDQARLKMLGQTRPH
Albumin (Bos taurus), sequence (P02769 whole entry, looked up): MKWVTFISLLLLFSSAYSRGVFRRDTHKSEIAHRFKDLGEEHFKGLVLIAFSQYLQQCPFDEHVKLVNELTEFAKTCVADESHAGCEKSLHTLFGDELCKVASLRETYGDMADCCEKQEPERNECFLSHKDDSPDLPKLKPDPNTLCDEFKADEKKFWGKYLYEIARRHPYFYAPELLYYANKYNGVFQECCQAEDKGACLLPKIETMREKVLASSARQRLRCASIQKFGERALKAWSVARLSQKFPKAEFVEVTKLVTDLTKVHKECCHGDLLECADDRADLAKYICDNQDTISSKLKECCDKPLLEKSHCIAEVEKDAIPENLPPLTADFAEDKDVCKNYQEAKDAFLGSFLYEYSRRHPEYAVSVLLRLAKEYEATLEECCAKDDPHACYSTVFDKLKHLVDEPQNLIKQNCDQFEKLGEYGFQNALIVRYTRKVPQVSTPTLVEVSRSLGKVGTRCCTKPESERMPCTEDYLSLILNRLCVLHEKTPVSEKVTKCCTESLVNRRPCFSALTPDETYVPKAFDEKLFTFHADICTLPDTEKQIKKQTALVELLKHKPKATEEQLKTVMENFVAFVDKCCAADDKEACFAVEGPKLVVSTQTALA
Follistatin (Homo sapiens), sequence (P19883 whole entry, looked up): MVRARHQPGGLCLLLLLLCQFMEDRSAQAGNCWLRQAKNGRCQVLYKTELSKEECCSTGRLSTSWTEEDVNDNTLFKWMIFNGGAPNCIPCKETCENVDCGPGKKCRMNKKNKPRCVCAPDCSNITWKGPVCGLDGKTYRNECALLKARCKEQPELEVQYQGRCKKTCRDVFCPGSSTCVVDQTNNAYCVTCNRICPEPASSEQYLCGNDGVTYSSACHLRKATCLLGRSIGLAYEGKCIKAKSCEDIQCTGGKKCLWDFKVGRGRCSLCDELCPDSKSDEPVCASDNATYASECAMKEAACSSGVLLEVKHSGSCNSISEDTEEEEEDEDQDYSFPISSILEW
Luciferin 4-monooxygenase (Photinus pyralis), sequence (P08659 whole entry, looked up): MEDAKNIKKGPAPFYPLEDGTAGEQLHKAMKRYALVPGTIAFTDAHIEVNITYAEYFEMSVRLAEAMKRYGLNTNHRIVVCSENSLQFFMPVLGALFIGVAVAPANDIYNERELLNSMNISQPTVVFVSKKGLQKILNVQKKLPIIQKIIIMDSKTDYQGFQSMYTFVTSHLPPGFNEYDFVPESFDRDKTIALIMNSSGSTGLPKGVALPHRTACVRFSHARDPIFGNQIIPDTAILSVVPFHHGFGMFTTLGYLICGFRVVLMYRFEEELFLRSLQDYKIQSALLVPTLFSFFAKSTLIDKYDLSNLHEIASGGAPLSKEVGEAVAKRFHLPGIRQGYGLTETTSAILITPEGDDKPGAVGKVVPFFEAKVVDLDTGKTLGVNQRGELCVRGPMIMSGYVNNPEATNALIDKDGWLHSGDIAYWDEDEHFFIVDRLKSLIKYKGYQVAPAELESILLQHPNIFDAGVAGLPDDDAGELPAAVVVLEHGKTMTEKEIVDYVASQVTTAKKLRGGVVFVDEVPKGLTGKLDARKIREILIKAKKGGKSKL

On to `CC(C)CNC(=O)[C@@]1(Cc2ccccc2I)c2ccccc2C(=O)N(C2CCCCC2)[C@H]1c1ccc(CO)cc1`, for which the composite z-score was 0.82 in the test with Albumin (Bos taurus); -0.139 in test [2]; -0.0432 in [3]; 0.619 in test [4]; 2.1 in test [5]; 2.06 in [6]. Besides, the composite z-score stood at 0.342 with Sam68 (KHDRBS1); 0.133 in test [7]; 0.565 in [8]; 1.57 in test [9]; 1 in [10]; 0.321 in test [11]. Also, the composite z-score in test [12] was 0.348; in [13], 0.0932; in test [14] it was 0.99; in the test with Lefty1, -0.104; in test [16], 0.84. In [1], the composite Z-score is 2.21 (inactive). Further, the values for the z-score in test [15] and in test [17] were 1.57 and 0.258 (inactive), respectively.

For the molecule `CC(C)C[C@@H]1NC(=O)[C@@H]2C[C@H](C(=O)NCc3ccc(F)cc3)[C@H](c3cccc(OCCO)c3)N2C1=O`, the composite z-score was -0.972 in the test with Albumin (Bos taurus); -0.229 in [2]; -0.166 in test [3]; 0.549 in [4]; 0.558 in test [5]; 1.19 in test [6]. Besides, the composite z-score with Sam68 (KHDRBS1) came to 0.72; in [7] it was 0.915; in test [8], 0.902; in test [9], 2.05; in [10] it was 0.135; in test [11] it was 0.379. Further, the composite z-score in test [12] is -0.373; in [13], 1.47; in test [14], 1.46; in the test on Lefty1, 0.616; in test [16] it was -0.129. Also, the composite Z-score in [1] is 0.532 (inactive). Moreover, the results for the z-score in [15] and in [17] were 1.87 and -0.976 (inactive), respectively.

Take `NC(=O)NCC#Cc1ccc2c(c1)[C@]1(C(=O)N2)[C@H](c2ccc(O)cc2)N2[C@H](c3ccccc3)[C@H](c3ccccc3)OC(=O)[C@H]2[C@@H]1C(=O)O`: the composite z-score in the test with Albumin (Bos taurus) is 0.43; in test [2], -0.725; in test [3] it was -0.281; in test [4], 0.241; in test [5], 0.547; in [6], -0.0085. Further, the composite z-score was -0.0756 in the test with Sam68 (KHDRBS1); -1.43 in test [7]; 0.411 in test [8]; 0.948 in test [9]; -0.404 in test [10]; -0.415 in test [11]. Moreover, the composite z-score in test [12] is -0.159; in test [13], -0.386; in [14], -0.912; in the test with Lefty1, -0.283; in [16], -0.142. Besides, the composite Z-score in [1] was 0.619 (inactive). Further, the z-score was -0.61 in [15] and 0.323 (inactive) in test [17].

On to `C=CCC(OC(C)=O)[C@@H]1[C@@H](N(Cc2ccc(-c3cccc(C(F)(F)F)c3)o2)C(=O)c2ccc(C)cc2)c2cc(OCCCO)ccc2N1C(=O)Cc1ccc2ccccc2c1` (stereo not given in full), for which the composite z-score is -0.257 with Albumin (Bos taurus); -0.0702 in test [2]; -0.153 in [3]; -0.253 in test [4]; -0.275 in test [5]; -0.472 in test [6]. For the same molecule, the composite z-score in the test with Sam68 (KHDRBS1) is -2.05; in test [7], 0.264; in test [8] it was -0.594; in [9], 0.357; in test [10], -1.49; in [11], 0.0103. The composite z-score was 0.658 in [12]; 0.107 in test [13]; -0.358 in test [14]; -0.454 in the test on Lefty1; 0.234 in test [16]. In addition, in [1], the composite Z-score is 0.421 (inactive). Also, the z-score in test [15] was 0.71; in test [17], -0.453 (inactive).

For the molecule `COCCOC(=O)N1C(=O)[C@@]2(c3cc(C#CCC(C(=O)OC)C(=O)OC)ccc31)[C@H](C(=O)N1CCN(c3ncccn3)CC1)[C@H]1C(=O)O[C@H](c3ccccc3)[C@H](c3ccccc3)N1[C@@H]2c1ccccc1OCCO`, the composite z-score with Albumin (Bos taurus) was -0.503; in test [2], 0.176; in [3] it was -0.147; in test [4], 0.347; in test [5], 0.928; in test [6], 0.698. Also, the composite z-score amounted to 1.29 in the test with Sam68 (KHDRBS1); 1.09 in test [7]; 1.13 in test [8]; 1.02 in test [9]; 1.2 in test [10]; 0.467 in test [11]. The composite z-score in test [12] was 0.997; in [13], 1.38; in test [14], 1.29; in the test with Lefty1, 1.54; in [16], 0.755. Further, the composite Z-score in test [1] is -0.444 (inactive). In addition, the z-score in test [15] is -0.835; in [17], -0.291 (inactive).
